# According to publication PMC7862700, “An all-to-all approach to the identification of sequence-specific readers for epigenetic DNA modifications on cytosine”:
# Legend:
# Assay in all cases: DAPPL (digital affinity profiling via proximity ligation, sequencing); 10 mM Tris-HCl pH 7.5, 50 mM NaCl, 1 mM DTT, 4% glycerol, room temperature, 30 min; GST-TFs on glutathione beads, 16-mer random dsDNA library, 0.1% formaldehyde crosslink after washing; high values mean tight binding
# FLI1 = target: T1, FLI1 (Homo sapiens, UniProt Q01543 1-452); conditions: protein: recombinant; tags: N-terminal GST; dsDNA, one strand shown
# T1 sequence: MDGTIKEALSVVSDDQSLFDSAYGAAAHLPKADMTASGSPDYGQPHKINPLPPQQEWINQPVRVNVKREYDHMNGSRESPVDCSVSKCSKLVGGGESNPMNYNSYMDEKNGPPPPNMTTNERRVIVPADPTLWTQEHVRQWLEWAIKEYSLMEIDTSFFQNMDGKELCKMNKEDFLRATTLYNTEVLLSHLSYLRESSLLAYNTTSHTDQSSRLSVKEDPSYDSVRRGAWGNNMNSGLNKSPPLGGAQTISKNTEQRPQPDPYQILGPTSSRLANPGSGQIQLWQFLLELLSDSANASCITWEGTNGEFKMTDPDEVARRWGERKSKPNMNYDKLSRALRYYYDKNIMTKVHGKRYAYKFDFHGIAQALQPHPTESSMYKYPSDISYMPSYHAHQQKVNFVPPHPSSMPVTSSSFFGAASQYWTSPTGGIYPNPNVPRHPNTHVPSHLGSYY
# Outline: (§1)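 Pools were built from human transcription factors expressed in yeast as GST fusions, captured on glutathione beads and DNA-barcoded, along with a tag-only sample. Incubation with 200 nmole of a 16-mer random double-stranded DNA library lasted 30 min at room temperature in Tris/NaCl/DTT/glycerol buffer, and was followed by washing, 0.1% formaldehyde crosslinking, proximity ligation, PCR amplification and Illumina NextSeq500 sequencing. Binding signal is the quotient of each hexamer's read frequency for a factor and its frequency for the tag-only sample.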
# ELK1 = target: T2, ELK1 (Homo sapiens, UniProt P19419 1-428); conditions: protein: recombinant; tags: N-terminal GST; dsDNA, one strand shown
# T2 sequence: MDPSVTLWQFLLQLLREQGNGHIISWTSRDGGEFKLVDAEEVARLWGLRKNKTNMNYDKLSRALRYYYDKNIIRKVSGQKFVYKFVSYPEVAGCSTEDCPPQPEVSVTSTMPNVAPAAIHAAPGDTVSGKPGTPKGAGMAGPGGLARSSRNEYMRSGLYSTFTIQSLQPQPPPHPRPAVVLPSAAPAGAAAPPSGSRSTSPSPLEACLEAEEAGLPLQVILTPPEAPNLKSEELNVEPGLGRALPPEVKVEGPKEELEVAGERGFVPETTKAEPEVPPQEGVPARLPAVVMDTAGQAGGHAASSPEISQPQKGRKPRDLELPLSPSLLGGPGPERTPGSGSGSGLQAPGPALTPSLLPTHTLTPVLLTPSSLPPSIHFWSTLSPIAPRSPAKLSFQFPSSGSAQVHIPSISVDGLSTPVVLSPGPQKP
# Outline: as §1
# GABPA = target: T3, GABPA (Homo sapiens, UniProt Q06546 1-454); conditions: protein: recombinant; tags: N-terminal GST; dsDNA, one strand shown
# T3 sequence: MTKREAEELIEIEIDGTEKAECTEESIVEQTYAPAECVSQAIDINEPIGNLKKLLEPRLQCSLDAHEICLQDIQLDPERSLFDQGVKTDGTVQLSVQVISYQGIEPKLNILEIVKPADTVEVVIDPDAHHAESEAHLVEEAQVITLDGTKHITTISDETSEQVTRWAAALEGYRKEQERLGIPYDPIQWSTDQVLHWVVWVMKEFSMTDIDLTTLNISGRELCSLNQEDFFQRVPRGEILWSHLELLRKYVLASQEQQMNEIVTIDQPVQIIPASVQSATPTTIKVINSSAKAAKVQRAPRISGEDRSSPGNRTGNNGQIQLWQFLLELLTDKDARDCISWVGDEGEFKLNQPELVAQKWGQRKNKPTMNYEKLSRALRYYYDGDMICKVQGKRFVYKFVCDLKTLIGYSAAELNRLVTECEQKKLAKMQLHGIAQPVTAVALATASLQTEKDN
# Outline: as §1
# ERG = target: T4, ERG (Homo sapiens, UniProt P11308 1-479); conditions: protein: recombinant; tags: N-terminal GST; dsDNA, one strand shown
# T4 sequence: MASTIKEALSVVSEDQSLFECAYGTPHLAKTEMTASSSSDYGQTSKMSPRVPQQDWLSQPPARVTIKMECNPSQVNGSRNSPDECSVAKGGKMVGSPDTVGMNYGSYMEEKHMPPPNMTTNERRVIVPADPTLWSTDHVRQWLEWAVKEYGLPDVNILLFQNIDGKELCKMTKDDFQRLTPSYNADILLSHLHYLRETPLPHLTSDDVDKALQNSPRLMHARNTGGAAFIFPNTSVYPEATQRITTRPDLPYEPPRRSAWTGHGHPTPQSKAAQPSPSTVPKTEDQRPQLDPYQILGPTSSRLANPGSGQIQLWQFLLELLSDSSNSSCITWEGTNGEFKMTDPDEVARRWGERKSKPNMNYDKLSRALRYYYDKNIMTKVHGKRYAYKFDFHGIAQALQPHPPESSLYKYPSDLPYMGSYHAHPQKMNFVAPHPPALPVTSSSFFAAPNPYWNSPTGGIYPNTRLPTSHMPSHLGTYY
# Outline: as §1
# ELF1 = ELF1 (Homo sapiens, UniProt P32519 1-619); conditions: protein: recombinant; tags: N-terminal GST; dsDNA, one strand shown
# Chain of ELF1 (P32519 whole entry): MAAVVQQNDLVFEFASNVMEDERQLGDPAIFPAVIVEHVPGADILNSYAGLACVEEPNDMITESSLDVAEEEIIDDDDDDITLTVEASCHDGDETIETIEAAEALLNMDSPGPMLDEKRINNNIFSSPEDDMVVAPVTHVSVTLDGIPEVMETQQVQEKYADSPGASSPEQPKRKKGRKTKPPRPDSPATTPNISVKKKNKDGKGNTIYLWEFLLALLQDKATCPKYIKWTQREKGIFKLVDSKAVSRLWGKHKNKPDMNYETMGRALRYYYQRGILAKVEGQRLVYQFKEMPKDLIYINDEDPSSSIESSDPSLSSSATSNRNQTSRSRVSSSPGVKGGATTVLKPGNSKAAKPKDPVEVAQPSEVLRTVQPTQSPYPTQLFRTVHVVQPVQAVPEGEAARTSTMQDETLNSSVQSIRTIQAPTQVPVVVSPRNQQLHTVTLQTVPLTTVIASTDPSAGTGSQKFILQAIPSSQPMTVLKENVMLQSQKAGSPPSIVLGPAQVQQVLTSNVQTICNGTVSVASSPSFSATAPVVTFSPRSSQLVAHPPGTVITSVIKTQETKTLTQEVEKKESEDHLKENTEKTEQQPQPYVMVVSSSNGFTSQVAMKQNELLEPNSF
# Outline: as §1
# EHF = target: T5, EHF (Homo sapiens, UniProt Q9NZC4 1-300); conditions: protein: recombinant; tags: N-terminal GST; dsDNA, one strand shown
# T5 sequence: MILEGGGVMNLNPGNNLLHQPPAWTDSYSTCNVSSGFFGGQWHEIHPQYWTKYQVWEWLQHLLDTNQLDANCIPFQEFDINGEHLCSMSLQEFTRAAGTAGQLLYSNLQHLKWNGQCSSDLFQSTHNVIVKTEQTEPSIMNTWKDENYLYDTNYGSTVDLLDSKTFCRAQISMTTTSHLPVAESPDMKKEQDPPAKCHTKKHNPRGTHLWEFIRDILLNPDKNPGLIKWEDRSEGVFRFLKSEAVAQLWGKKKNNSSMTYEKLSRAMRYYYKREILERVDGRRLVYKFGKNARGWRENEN
# Outline: as §1
# SPI1 = SPI1 (Homo sapiens, UniProt P17947 1-270); conditions: protein: recombinant; tags: N-terminal GST; dsDNA, one strand shown
# Outline: as §1
# SPIB = SPIB (Homo sapiens, UniProt Q01892 1-262); conditions: protein: recombinant; tags: N-terminal GST; dsDNA, one strand shown
# Chain of SPIB (Q01892 whole entry): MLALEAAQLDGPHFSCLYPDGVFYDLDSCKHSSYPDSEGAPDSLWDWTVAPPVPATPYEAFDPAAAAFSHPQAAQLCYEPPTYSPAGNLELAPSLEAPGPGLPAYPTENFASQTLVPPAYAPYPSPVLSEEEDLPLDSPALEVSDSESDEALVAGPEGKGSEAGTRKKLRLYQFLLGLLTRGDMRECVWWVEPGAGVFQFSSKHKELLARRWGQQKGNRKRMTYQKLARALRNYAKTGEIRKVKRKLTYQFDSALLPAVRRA
# Outline: as §1
# ELK3 = target: T6, ELK3 (Homo sapiens, UniProt P41970 1-407); conditions: protein: recombinant; tags: N-terminal GST; dsDNA, one strand shown
# T6 sequence: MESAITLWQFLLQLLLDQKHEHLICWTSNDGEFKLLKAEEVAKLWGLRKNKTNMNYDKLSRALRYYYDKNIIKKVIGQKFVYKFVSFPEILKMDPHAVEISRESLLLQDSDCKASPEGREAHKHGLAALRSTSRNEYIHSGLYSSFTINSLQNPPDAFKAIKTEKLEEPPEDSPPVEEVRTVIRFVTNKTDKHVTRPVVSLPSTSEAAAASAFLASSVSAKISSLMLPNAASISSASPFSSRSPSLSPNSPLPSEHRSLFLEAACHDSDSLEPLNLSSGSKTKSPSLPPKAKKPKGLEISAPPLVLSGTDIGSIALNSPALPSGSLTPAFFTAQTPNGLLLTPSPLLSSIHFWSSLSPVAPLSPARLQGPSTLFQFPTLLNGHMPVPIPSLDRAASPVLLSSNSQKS
# Outline: as §1
# FEV = target: T7, FEV (Homo sapiens, UniProt Q99581 1-238); conditions: protein: recombinant; tags: N-terminal GST; dsDNA, one strand shown
# T7 sequence: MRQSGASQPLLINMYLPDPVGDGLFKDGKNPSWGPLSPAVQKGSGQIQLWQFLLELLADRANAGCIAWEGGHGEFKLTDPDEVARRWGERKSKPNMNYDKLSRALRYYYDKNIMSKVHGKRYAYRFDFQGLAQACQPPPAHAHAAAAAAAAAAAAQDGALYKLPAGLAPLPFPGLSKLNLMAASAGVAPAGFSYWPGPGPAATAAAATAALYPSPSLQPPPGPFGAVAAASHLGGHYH
# Outline: as §1
# ETV5 = ETV5 (Homo sapiens, UniProt P41161 1-510); conditions: protein: recombinant; tags: N-terminal GST; dsDNA, one strand shown
# Chain of ETV5 (P41161 whole entry): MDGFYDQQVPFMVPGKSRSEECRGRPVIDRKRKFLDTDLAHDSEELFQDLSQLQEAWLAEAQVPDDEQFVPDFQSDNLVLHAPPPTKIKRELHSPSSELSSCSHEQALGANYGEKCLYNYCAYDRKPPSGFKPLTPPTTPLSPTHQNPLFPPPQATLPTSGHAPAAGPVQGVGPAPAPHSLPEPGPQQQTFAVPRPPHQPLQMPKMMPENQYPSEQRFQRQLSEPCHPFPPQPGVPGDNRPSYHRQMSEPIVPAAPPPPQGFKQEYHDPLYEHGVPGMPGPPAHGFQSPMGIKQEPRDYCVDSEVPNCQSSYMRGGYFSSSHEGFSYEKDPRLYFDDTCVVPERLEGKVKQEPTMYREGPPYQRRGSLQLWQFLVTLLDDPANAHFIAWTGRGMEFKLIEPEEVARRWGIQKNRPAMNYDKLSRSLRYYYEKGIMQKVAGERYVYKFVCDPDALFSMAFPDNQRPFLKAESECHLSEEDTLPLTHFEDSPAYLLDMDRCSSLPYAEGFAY
# Outline: as §1
# HSF1 = HSF1 (Homo sapiens, UniProt Q00613 1-529); conditions: protein: recombinant; tags: N-terminal GST; chain copies: 3; dsDNA, one strand shown
# Chain of HSF1 (Q00613 whole entry): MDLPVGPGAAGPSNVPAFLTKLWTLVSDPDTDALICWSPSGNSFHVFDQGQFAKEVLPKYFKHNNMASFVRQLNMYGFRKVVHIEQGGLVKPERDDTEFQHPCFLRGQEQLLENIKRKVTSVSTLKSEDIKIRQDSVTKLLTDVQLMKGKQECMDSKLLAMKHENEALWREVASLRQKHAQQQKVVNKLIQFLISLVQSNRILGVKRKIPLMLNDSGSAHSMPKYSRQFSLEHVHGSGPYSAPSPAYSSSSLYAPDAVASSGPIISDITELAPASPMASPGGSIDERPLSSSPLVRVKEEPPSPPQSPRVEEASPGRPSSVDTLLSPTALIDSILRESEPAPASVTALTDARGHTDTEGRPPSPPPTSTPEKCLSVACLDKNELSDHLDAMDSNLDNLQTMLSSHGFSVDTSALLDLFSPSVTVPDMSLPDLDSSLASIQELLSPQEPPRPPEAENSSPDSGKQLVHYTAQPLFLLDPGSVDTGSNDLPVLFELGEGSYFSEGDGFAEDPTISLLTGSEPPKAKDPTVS
# Outline: as §1
# SPIC = target: T8, SPIC (Homo sapiens, UniProt Q8N5J4 1-248); conditions: protein: recombinant; tags: N-terminal GST; dsDNA, one strand shown
# T8 sequence: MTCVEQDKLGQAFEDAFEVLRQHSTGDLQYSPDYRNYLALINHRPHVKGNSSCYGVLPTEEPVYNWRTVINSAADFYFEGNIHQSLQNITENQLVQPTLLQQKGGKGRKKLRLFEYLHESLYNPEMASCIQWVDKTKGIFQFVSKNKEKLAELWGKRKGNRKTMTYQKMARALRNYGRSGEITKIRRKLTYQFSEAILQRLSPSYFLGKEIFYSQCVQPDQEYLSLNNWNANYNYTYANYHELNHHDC
# Outline: as §1
# ELF4 = ELF4 (Homo sapiens, UniProt Q99607 1-663); conditions: protein: recombinant; tags: N-terminal GST; dsDNA, one strand shown
# Chain of ELF4 (Q99607 whole entry): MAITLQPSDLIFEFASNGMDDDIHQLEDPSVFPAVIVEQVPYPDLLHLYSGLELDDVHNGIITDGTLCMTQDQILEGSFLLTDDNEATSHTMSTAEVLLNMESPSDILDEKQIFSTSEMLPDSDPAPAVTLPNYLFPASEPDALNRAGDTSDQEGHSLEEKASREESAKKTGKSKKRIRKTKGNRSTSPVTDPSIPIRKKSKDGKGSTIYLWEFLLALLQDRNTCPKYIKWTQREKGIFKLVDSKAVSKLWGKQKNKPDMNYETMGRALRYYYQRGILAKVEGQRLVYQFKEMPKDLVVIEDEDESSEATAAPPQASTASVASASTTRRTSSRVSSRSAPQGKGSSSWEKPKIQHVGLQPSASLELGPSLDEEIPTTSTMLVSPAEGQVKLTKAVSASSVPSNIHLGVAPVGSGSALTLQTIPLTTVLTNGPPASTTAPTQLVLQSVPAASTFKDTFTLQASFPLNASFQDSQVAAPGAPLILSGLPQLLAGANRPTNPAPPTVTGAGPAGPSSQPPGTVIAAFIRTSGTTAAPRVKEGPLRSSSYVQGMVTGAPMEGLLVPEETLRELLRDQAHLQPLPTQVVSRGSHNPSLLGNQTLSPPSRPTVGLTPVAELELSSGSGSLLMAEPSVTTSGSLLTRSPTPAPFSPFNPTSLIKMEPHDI
# Outline: as §1
# ELK4 = target: T9, ELK4 (Homo sapiens, UniProt P28324-2 1-405); conditions: protein: recombinant; tags: N-terminal GST; dsDNA, one strand shown
# T9 sequence: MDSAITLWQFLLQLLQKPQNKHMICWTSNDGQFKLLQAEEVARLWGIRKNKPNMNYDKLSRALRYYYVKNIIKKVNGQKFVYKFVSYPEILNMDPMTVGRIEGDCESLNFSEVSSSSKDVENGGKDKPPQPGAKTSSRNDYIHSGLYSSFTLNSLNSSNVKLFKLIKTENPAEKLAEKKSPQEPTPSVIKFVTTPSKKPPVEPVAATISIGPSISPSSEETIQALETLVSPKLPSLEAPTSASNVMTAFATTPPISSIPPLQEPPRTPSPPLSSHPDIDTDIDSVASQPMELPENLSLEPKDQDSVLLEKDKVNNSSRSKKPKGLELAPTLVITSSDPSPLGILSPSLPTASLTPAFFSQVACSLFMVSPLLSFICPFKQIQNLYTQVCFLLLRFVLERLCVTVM
# Outline: as §1
# ETV2 = target: T10, ETV2 (Homo sapiens, UniProt O00321 1-342); conditions: protein: recombinant; tags: N-terminal GST; dsDNA, one strand shown
# T10 sequence: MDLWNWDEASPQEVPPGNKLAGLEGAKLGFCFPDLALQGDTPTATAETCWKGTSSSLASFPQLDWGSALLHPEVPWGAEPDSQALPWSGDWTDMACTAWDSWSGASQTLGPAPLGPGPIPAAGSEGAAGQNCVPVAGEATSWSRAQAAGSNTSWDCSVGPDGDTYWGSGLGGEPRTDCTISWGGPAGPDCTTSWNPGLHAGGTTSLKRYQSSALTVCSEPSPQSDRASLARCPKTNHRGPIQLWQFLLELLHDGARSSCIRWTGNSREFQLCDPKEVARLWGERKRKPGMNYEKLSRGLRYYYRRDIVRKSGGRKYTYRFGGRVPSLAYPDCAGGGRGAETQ
# Outline: as §1
# ELF3 = target: T11, ELF3 (Homo sapiens, UniProt P78545 1-371); conditions: protein: recombinant; tags: N-terminal GST; dsDNA, one strand shown
# T11 sequence: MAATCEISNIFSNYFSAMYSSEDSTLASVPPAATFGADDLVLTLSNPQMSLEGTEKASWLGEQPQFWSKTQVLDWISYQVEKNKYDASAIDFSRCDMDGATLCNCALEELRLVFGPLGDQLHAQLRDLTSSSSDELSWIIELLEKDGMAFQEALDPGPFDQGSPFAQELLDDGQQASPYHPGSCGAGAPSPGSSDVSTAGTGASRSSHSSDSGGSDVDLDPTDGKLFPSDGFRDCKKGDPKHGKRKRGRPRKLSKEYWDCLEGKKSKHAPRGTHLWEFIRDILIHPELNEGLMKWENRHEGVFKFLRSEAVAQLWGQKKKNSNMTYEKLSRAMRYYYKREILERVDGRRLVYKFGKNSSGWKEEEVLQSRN
# Outline: as §1
# ETV1 = ETV1 (Homo sapiens, UniProt P50549 1-477); conditions: protein: recombinant; tags: N-terminal GST; dsDNA, one strand shown
# Chain of ETV1 (P50549 whole entry): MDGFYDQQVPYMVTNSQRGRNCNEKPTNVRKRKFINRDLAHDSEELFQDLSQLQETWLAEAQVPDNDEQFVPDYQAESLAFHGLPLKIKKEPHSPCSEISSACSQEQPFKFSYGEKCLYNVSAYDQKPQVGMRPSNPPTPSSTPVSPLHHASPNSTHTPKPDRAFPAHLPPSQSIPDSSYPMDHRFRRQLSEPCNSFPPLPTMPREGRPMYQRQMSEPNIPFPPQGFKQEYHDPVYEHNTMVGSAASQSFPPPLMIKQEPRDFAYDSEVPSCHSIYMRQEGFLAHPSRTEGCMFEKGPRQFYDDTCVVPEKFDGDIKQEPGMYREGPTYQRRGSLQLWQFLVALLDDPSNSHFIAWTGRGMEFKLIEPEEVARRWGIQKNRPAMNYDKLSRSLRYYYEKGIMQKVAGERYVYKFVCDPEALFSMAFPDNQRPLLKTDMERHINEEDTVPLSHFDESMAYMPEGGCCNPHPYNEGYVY
# Outline: as §1
sequence,measurement,setting,value
CCGTAC,binding signal,FLI1,"1.39 fold enrichment (6-mer frequency, TF over GST control)"
same,binding signal,ELK1,"1.25 fold enrichment (6-mer frequency, TF over GST control)"
same,binding signal,GABPA,"1.33 fold enrichment (6-mer frequency, TF over GST control)"
same,binding signal,ERG,"1.3 fold enrichment (6-mer frequency, TF over GST control)"
same,binding signal,ELF1,"1.45 fold enrichment (6-mer frequency, TF over GST control)"
same,binding signal,EHF,"1.33 fold enrichment (6-mer frequency, TF over GST control)"
same,binding signal,SPI1,"1.22 fold enrichment (6-mer frequency, TF over GST control)"
same,binding signal,SPIB,"1.15 fold enrichment (6-mer frequency, TF over GST control)"
same,binding signal,ELK3,"1.28 fold enrichment (6-mer frequency, TF over GST control)"
same,binding signal,FEV,"1.24 fold enrichment (6-mer frequency, TF over GST control)"
same,binding signal,ETV5,"1.33 fold enrichment (6-mer frequency, TF over GST control)"
same,binding signal,HSF1,"1.06 fold enrichment (6-mer frequency, TF over GST control)"
same,binding signal,SPIC,"1.18 fold enrichment (6-mer frequency, TF over GST control)"
same,binding signal,ELF4,"1.26 fold enrichment (6-mer frequency, TF over GST control)"
same,binding signal,ELK4,"1.36 fold enrichment (6-mer frequency, TF over GST control)"
same,binding signal,ETV2,"1.42 fold enrichment (6-mer frequency, TF over GST control)"
same,binding signal,ELF3,"1.33 fold enrichment (6-mer frequency, TF over GST control)"
same,binding signal,ETV1,"1.34 fold enrichment (6-mer frequency, TF over GST control)"
